A short description of assay [1]: small molecules captured by biotinylated probe aFSTL3 – biochemical, small-molecule microarray, fluorescence 635/667, stem cell growth factor project, primary screen (AID 1064).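 Further: measures binding of the biotinylated anti-FSTL3 antibody to printed compounds.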 The conditions noted are these: higher = more signal.
The nature of assay [2]: binders from COS7 lysate, DM2A8 probe, primary screen, torsin A project, cell lysate, small-molecule microarray, fluorescence 635/667 (AID 1065). Conditions: higher = more signal, COS7 lysate expressing mutant human TOR1A.
Assay [3] is described as follows: small molecules captured by biotinylated probe aFGF2 – biochemical, small-molecule microarray, fluorescence 635/667, stem cell growth factor project, primary screen (AID 1067).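 Further: measures binding of biotinylated aFGF2 protein to printed compounds on slides; z-score merges feature fluorescence and signal-to-noise across triplicate slides.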 Conditions: higher = more signal.
Assay [4] is described as follows: small molecules captured by biotinylated probe aFGF10 – biochemical, small-molecule microarray, fluorescence 635/667, stem cell growth factor project, primary screen (AID 1071).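 Further: score merges 667 nm spot intensity and signal to noise from triplicate slides.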 The conditions noted are these: higher = more signal.
Assay [5] concerns the target Neurogenic locus notch homolog protein 2 (Homo sapiens) (UniProt Q04721). The assay is described as follows: small molecules binding Notch2 protein – biochemical, small-molecule microarray, 635 nm fluorescence, stem cell growth factors, primary screen (AID 1073). Conditions: higher = more signal.
For assay [6], the target named is Pro-neuregulin-1, membrane-bound isoform (Homo sapiens) (UniProt Q02297). The assay is described as follows: small molecules binding neuregulin-1 protein – biochemical, small-molecule microarray, fluorescence 635/667, psychiatric disease protein project, primary screen (AID 1075).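 Further: score combines 667 nm spot fluorescence with signal to noise.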 The conditions noted are these: NRG1 binding, 635 nm fluorescence, higher = more signal.

For assay [7], the system named is Neuregulin-1 EGF-like domain. The assay is described as follows: small molecules binding NRG1 EGF domain – biochemical, small-molecule microarray, 635 nm fluorescence, primary screen (AID 1081).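 Further: binding of the protein to compounds printed on small-molecule microarray slides.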 Conditions: higher = more signal.
Assay [8] can be described thus: FRG1 expression reporter modulators in myotubes – cell-based, C2C12 myotubes, firefly/Renilla luciferase, luminescence, FRG1 inhibition for FSHD, primary screen (AID 1084). The conditions noted are these: FRG1 promoter luciferase, higher = more signal, called active from +8 up or from −8 down.
Assay [9] can be described thus: small molecules captured by biotinylated probe aFST – biochemical, small-molecule microarray, fluorescence 635/667, stem cell growth factor project, primary screen (AID 1086).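 Further: score merges 667 nm fluorescence with signal-to-noise of each printed compound spot.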 Conditions: higher = more signal.
Assay [10] can be described thus: binders of probe aHhip on microarray, primary screen, stem cell growth factor project, biochemical, small-molecule microarray, fluorescence 635/667 (AID 1087).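 Further: score merges spot fluorescence at 667nm with spot signal to noise ratio.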 Conditions: higher = more signal.
Assay [11] has as its system PRMT1 (protein arginine N-methyltransferase 1). The assay is described as follows: small molecules binding arginine methyltransferase PRMT1 – biochemical, small-molecule microarray, 635 nm fluorescence, primary screen (AID 1088).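 Further: binding of Prmt1 protein to compounds spotted on small-molecule microarray slides.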 Conditions: higher = more signal.
The nature of assay [12]: growth effects on S. cerevisiae YJM789 – YJM789 clinical isolate, OD600, 24 h, basal, primary screen (AID 1089).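 Further: growth of clinical yeast isolate S. cerevisiae YJM 789 seeded 1000 cells per well; test concentration not given here.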 Conditions: higher = more signal, called active from +8 up or from −8 down.
A short description of assay [13]: S. pombe growth modifiers, basal conditions – strain 972, OD600, 24 h, no modulator, primary screen (AID 1090).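 Further: basal condition with compound alone and no growth modifier present; test concentration not given here.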 Conditions: S. pombe 972 growth, higher = more signal, called active from +8 up or from −8 down.
Assay [14] is described as follows: budding yeast growth modifiers under rapamycin – strain BY4716, OD600, 96 h, primary screen (AID 1091). Further: test concentration not given here. Conditions: S. cerevisiae BY4716 + rapamycin, higher = more signal, called active from +8 up or from −8 down.
The target of assay [15] is Torsin-1A-interacting protein 2 (Homo sapiens) (UniProt Q8NFQ8). The assay is described as follows: small molecules binding lysate-expressed LULL1 – cell lysate, human LULL1 lysate, 635/667 nm fluorescence, primary screen (AID 1092).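 Further: probe is lysate of COS7 cells overexpressing human LULL1; score merges per-feature 667 nm fluorescence with signal-to-noise.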 Conditions: small-molecule microarray, hLULL1 lysate binding, 635 nm fluorescence; higher = more signal.
Assay [16] can be described thus: optical density change of DRC41 E. coli – strain DRC41, OD650, 24 h, E. coli filamentation project, primary screen (AID 1093).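 Further: MC1000 strain lacking acrAB efflux and sulA so SOS filamentation is blocked; test concentration not given here.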 The conditions noted are these: E. coli DRC41 growth, higher = more signal, called active from +8 up or from −8 down.
Assay [17] is described as follows: probe aLefty2 binding to arrayed compounds – biochemical, biotinylated probe, 635/667 nm fluorescence, primary screen (AID 1094).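 Further: score merges spot fluorescence near 667 nm with spot signal-to-noise ratio.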 The conditions noted are these: small-molecule microarray, higher = more signal.
The test system of assay [18] is Noggin (protein binding on small-molecule microarray). Nature of the assay: small molecules binding Noggin protein – biochemical, 635/667 nm fluorescence, primary screen (AID 1095).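 Further: score merges 667 nm feature fluorescence with signal to noise over triplicate slides.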 Conditions: 635 nm fluorescence, higher = more signal.
Assay [19] concerns the target Neurogenic locus notch homolog protein 3 (Homo sapiens) (UniProt Q9UM47). The assay is described as follows: small molecules binding NOTCH3 protein – biochemical, 635/667 nm fluorescence, primary screen (AID 1096). Conditions: small-molecule microarray, 635 nm fluorescence, higher = more signal.
The nature of assay [20]: probe aEGFR binding to arrayed compounds – biochemical, biotinylated probe, 635/667 nm fluorescence, primary screen (AID 1097).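 Further: probe is a biotinylated anti-EGFR antibody binding compounds printed on slides; score combines fluorescence near 667 nm and signal to noise of each spot.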 Conditions: small-molecule microarray, higher = more signal.

Calls of active or inactive are those of the source.

Chain of Neurogenic locus notch homolog protein 2 (Homo sapiens) (Q04721 whole entry, looked up, canonical isoform): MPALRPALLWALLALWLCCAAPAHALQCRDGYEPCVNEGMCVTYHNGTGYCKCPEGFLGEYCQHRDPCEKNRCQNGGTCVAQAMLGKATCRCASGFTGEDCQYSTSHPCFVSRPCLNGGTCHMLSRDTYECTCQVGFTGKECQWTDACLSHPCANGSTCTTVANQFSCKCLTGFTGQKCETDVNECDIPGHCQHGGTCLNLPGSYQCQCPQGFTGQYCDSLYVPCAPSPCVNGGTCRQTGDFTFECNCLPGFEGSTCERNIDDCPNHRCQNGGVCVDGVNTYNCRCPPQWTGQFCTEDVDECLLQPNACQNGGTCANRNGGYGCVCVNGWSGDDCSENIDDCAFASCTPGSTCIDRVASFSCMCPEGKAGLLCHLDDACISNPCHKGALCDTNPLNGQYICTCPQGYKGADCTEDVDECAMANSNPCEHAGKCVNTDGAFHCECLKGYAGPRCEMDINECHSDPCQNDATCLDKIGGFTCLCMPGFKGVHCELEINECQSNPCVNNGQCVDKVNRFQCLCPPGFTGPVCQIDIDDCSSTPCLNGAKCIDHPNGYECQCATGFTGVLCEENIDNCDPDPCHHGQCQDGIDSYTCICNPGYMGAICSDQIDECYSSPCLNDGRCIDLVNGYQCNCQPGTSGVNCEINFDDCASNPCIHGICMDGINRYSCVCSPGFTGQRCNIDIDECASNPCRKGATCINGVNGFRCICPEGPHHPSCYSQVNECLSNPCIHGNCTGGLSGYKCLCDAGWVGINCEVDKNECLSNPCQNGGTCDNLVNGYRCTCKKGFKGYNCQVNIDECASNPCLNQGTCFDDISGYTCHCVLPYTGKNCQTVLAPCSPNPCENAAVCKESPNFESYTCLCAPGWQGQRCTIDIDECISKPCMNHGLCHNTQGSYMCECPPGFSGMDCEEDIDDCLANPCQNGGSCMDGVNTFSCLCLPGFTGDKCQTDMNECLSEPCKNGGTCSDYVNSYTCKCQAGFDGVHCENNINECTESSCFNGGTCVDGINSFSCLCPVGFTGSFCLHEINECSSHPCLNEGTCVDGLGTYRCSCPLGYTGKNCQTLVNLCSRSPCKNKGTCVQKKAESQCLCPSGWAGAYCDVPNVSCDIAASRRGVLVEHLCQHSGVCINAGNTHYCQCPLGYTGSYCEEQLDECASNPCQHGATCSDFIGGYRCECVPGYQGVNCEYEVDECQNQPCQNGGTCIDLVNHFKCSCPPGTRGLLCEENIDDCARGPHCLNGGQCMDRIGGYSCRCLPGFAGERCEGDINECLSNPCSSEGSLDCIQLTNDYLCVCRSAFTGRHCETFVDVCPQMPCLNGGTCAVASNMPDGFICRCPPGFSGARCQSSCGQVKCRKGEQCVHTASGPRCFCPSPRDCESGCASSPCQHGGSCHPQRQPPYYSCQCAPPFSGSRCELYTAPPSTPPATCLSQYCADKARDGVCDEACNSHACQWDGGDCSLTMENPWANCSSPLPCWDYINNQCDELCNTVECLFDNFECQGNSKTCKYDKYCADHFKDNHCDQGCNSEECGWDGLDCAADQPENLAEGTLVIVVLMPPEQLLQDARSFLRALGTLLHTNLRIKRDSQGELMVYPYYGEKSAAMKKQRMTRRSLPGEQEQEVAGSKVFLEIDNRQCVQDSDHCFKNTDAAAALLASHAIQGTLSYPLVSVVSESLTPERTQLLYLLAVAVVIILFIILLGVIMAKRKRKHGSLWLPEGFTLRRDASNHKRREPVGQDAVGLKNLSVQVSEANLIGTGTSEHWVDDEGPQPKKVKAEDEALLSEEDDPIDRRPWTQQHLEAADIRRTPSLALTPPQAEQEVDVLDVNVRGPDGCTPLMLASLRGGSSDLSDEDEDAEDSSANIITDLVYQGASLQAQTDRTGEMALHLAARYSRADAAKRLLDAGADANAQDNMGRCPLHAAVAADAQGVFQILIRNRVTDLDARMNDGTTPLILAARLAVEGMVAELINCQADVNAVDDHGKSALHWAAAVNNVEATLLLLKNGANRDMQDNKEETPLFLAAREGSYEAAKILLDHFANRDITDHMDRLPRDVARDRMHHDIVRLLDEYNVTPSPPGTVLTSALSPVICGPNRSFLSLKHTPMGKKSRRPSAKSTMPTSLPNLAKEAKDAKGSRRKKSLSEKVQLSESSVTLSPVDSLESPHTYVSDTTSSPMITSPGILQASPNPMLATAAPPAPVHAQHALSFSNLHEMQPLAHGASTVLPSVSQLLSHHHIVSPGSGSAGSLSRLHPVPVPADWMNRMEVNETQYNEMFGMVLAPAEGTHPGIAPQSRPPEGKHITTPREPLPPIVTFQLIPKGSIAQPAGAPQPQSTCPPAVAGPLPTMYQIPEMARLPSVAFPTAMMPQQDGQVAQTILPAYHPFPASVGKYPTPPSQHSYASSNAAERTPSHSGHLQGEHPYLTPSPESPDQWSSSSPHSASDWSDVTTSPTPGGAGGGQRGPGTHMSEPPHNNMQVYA
Chain of Pro-neuregulin-1, membrane-bound isoform (Homo sapiens) (Q02297 whole entry, looked up, canonical isoform): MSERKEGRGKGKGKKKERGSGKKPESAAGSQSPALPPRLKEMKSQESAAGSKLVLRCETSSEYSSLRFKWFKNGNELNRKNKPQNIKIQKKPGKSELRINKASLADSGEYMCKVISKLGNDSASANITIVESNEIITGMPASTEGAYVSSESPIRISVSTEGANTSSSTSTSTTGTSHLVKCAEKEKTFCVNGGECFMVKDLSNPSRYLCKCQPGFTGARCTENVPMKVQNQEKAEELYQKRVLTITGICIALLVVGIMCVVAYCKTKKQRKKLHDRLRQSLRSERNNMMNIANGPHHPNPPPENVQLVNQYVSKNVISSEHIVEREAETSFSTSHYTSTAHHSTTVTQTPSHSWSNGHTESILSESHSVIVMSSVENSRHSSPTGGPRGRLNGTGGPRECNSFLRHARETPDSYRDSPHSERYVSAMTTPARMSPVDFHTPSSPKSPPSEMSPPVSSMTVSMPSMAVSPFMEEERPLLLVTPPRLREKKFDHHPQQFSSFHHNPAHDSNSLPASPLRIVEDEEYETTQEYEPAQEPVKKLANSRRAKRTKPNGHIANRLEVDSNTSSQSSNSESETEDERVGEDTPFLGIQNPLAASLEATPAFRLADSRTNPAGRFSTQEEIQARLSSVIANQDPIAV
Chain of Torsin-1A-interacting protein 2 (Homo sapiens) (Q8NFQ8 whole entry, looked up): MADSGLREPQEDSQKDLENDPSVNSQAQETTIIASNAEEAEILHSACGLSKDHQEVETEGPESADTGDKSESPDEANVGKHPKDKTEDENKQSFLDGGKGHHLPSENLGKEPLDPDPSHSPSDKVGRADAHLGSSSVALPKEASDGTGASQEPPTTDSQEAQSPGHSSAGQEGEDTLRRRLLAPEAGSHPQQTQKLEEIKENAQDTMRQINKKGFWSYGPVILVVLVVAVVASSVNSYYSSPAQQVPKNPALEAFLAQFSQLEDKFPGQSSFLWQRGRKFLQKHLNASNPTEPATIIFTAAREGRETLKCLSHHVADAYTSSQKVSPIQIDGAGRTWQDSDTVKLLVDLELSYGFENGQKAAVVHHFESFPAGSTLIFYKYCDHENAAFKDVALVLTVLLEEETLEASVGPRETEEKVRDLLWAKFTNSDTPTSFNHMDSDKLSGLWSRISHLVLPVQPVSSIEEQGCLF

Regarding `COCCOC(=O)N1C(=O)[C@@]2(c3cc(C#CCC(C(=O)OC)C(=O)OC)ccc31)[C@H](C(=O)Nc1nc3ccccc3s1)[C@H]1C(=O)O[C@H](c3ccccc3)[C@H](c3ccccc3)N1[C@@H]2c1ccccc1OCCO`, the composite z-score in assay [1] was determined as 0.0949; in assay [2] it was 0.684; in assay [3], 0.0821; in assay [4], 0.807; in assay [5], 1.49; in [6], 1.48. Also, the composite z-score in assay [7] is 1.24; in assay [9] it was 0.0716; in assay [10], 0.0873; in assay [11], 1.56; in assay [15] it was 2.78; in assay [17] it was -0.0171. Besides, the composite z-score in [18] amounted to 0.133; in [19], 1.11; in assay [20], 0.0556. The z-score in assay [8] was 2.19 (inactive); in assay [12], 2.48 (inactive); in assay [13], 2.08 (inactive); in assay [14] it was 3.23 (inactive); in assay [16] it was 0.374 (inactive).

Regarding `CCC(CC)C(O)C1C=CC2C(=O)NC(=O)C2N1Nc1ccc(Cl)cc1Cl` (stereo not given), the composite z-score in [1] is 0.494; in [2], 0.318; in assay [3], 0.133; in [4] it was 0.309; in assay [5] it was 1.42; in assay [6] it was 0.971. Also, the composite z-score in assay [7] is 1.08; in assay [9], 0.812; in assay [10], 0.0749; in assay [11], 1.4; in assay [15], 3.13; in [17] it was -0.0306. Moreover, the composite z-score in assay [18] is -0.284; in [19], 1.01; in [20] it was -0.0352. Besides, the z-score was -1.71 (inactive) in assay [8]; 0.446 (inactive) in assay [12]; -5.81 (inactive) in assay [13]; 1.34 (inactive) in [14]; -1.57 (inactive) in [16].

Regarding `CCOC(=O)[C@H]1C/C=C/C[C@H](C(=O)OCC)C(=O)O[C@H]2[C@@H](OC)O[C@H](CO)[C@@H](OC(=O)c3c(OC)cccc3OC)[C@@H]2OC1=O`, the composite z-score in assay [1] was 1.03; in [2], 0.321; in assay [3], -0.0275; in [4] it was 0.259; in assay [5], 0.297; in [6], 1.12. In addition, the composite z-score in assay [7] was 1.02; in assay [9] it was 0.951; in [10], 1.32; in [11], 1.33; in assay [15] it was 2.86; in [17], 0.573. For the same compound, the composite z-score in assay [18] was 1.15; in assay [19], 0.982; in assay [20], -0.0921. The z-score in assay [8] was 0.418 (inactive); in assay [12], 0.172 (inactive); in [13] it was -1.13 (inactive); in assay [14], 3.72 (inactive); in [16], -0.901 (inactive).

For the compound `CC(C)c1ccc(NN2C(C(O)c3ccc(B(O)O)cc3)C=CC3C(=O)N(c4ccccc4)C(=O)C32)cc1` (stereo not given), the composite z-score in [1] stood at 0.842; in [2] it was 0.0275; in assay [3], 0.185; in assay [4], 1.13; in assay [5] it was 1.63; in assay [6], 1.19. In addition, the composite z-score in [7] worked out at 1.15; in assay [9], 1.67; in assay [10], 0.0722; in [11], 0.815; in [15] it was 2.99; in assay [17], 0.413. The figures for the composite z-score in assay [18], in assay [19] and in assay [20] were -0.266, 1.11 and -0.0179, respectively. Further, the z-score in assay [8] was 0.87 (inactive); in assay [12], 0.0686 (inactive); in assay [13], -4.4 (inactive); in assay [14], 0.617 (inactive); in assay [16], -0.41 (inactive).

As for `COC(=O)[C@@]1(Cc2ccc(OC)cc2)[C@H]2c3cc(C(=O)N(C)C)n(Cc4ccccn4)c3C[C@H]2CN1C(=O)c1ccccc1`, the composite z-score in [1] is 1.19; in assay [2], 2.08; in assay [3], 0.0395; in assay [4], -0.175; in assay [5] it was 1.4; in [6], 2.35. Besides, the composite z-score was 0.89 in assay [7]; 0.852 in assay [9]; 0.408 in [10]; -1.12 in assay [11]; 3.08 in assay [15]; 0.282 in [17]. Moreover, the values for the composite z-score in [18], in [19] and in assay [20] were -1.12, 0.0171 and -0.0355, respectively. Besides, the z-score in assay [8] was 0.0734 (inactive); in assay [12], 0.0106 (inactive); in assay [13], 0.785 (inactive); in [14] it was 0.144 (inactive); in assay [16], -0.621 (inactive).

Source of the values: PubChem BioAssay.
